Values joined by “and” are separate entries in the source; they are usually repeats but may differ in a detail not shown here. Identical values can stand only once. Unmarked numbers belong to inactive results. Inconclusive results are not listed. A call without a number means that no potency is given here. Active and inactive are the calls of the source. Unless noted, calls come from the whole dose curve.
Tests used:
[1] = qHTS assay to identify small molecule agonists of the sonic hedgehog signaling (Shh) pathway (AID 1259368);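 note: NIH/3T3-derived 3T3Gli1-Luc cells carrying a stable Gli1-driven firefly luciferase reporter; series mostly up to about 92 µM; nearly all actives have a fitted effect of over 15% in size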
Outline: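 Mouse fibroblast (NIH/3T3) reporter cells with stably integrated Gli1-Luc were treated 24 hr with compound; firefly luciferase luminescence served as the read-out.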

[2] = qHTS assay to identify small molecule agonists of the androgen receptor (AR) signaling pathway in the presence of an antagonist - cell viability counter screen (AID 1259379; active = well fitted curve in the direction sought with a large enough effect in the repeat runs; an effect the other way counts as inactive or inconclusive; note: nearly all actives have a fitted effect of over 25% in size; note: potency is the fitted concentration of half-maximal effect)
Outline: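 A CellTiter-Fluor read-out measured viability of MDA-kb2 reporter cells (MMTV promoter with AR and GR response elements). Treatment: nilutamide 3.0uM final with compounds at 15 concentrations, 16 hr, 37C, 0% CO2.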

[3] = qHTS assay to identify small molecule agonists of the estrogen receptor beta (ER-beta) signaling pathway - cell viability counter screen (AID 1259380; active = well fitted curve in the direction sought with a large enough effect in the repeat runs; an effect the other way counts as inactive or inconclusive; note: nearly all actives have a fitted effect of over 30% in size; note: potency is the fitted concentration of half-maximal effect)
Outline: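 Cells used were ER-beta-UAS-bla HEK293T in medium with 2% charcoal-stripped FBS. They were treated for 16 hr at 37C. Viability came from CellTiter-Glo luminescence.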

[4] = qHTS assay to identify small molecule antagonists of the estrogen receptor beta (ER-beta) signaling pathway - cell viability counter screen (AID 1259382; active = well fitted curve in the direction sought with a large enough effect in the repeat runs; an effect the other way counts as inactive or inconclusive; note: series mostly up to about 92 µM; nearly all actives have a fitted effect of over 55% in size)
Outline: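 Agonist-stimulated (1nM E2) ER-beta-UAS-bla HEK293T cells are incubated with library compounds for 16 hr at 37C. Cell viability is then assessed in the reporter-assay wells by adding CellTiter-Glo and reading luminescence after 30 min.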

[5] = target: Estrogen receptor (Homo sapiens) (UniProt P03372); experiment: qHTS assay to identify small molecule agonists of the estrogen receptor alpha (ER-alpha) signaling pathway in the presence of an antagonist (AID 1259383); note: nearly all actives have a fitted effect of over 15% in size; note: potency is the fitted concentration of half-maximal effect; for activation: top concentration of the series differs between compounds
Sequence of Estrogen receptor (Homo sapiens) (P03372 whole entry, looked up): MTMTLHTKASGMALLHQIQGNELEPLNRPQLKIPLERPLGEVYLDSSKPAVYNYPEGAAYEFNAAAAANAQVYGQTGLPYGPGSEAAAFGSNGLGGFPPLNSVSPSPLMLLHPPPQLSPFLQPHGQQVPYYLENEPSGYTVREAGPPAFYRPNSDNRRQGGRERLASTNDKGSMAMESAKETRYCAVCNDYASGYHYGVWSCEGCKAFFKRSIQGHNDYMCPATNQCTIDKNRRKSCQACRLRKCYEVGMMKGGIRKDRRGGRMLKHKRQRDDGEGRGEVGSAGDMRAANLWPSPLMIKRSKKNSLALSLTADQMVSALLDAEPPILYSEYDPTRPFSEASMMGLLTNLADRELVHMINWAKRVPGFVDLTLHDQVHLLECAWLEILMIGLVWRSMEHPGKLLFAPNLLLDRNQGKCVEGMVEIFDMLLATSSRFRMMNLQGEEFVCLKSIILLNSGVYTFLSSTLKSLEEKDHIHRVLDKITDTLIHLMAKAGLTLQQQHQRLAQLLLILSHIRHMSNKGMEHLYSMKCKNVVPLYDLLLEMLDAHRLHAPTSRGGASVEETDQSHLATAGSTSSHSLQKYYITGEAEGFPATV
Outline: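 Using VM7Luc4E2 cells seeded 24hr before treatment, antagonist ICI-182,780 (10.0nM final) was added, followed by compounds at 15 concentrations. Plates incubated 22hr; ONE-Glo luminescence quantified reporter activity.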

[6] = qHTS assay to identify small molecule agonists or antagonists of the thyroid stimulating hormone receptor (TSHR) signaling pathway - wild type cell line counter screen (AID 1259384)
Outline: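 Wild-type HEK293 cells were plated 18 h at 37 C/5% CO2, pin-dosed with compound plus Ro20-1724 medium, held 30 min at room temperature, then given cAMP-d2 and anti-cAMP-cryptate; fluorescence was read after 1 h. Fifteen concentrations, triplicate.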

[7] = target: Thyrotropin receptor (Homo sapiens) (UniProt P16473); experiment: qHTS assay to identify small molecule antagonists of the thyroid stimulating hormone receptor (TSHR) signaling pathway (AID 1259385); note: nearly all actives have a fitted effect of over 20% in size; note: potency is the fitted concentration of half-maximal effect
Sequence of Thyrotropin receptor (Homo sapiens) (P16473 whole entry, looked up): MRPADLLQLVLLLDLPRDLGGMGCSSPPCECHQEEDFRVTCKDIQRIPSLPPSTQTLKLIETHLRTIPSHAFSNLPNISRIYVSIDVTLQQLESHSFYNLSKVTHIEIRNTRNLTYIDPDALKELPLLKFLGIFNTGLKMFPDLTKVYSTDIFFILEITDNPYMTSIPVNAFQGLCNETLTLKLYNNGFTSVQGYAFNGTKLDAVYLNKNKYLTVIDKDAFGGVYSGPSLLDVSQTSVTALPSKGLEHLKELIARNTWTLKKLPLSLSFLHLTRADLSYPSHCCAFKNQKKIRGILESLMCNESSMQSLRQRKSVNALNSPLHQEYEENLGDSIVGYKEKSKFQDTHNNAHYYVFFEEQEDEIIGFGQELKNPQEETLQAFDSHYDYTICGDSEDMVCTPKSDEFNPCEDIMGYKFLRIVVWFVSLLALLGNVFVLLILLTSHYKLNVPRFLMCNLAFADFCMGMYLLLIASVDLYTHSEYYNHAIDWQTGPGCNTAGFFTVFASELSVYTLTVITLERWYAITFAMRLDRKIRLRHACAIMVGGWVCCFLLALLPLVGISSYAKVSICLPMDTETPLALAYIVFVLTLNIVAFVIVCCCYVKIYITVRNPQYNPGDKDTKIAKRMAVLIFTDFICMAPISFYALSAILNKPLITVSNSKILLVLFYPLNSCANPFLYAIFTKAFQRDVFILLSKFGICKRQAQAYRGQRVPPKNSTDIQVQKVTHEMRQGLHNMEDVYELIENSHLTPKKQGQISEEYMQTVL
Outline: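 TSHR-HEK293 cells were plated and held 18 h at 37C/5% CO2, then given compound plus Ro20-1724 and stimulated with TSH at 1.5 ng/mL final. After 30 min at room temperature, cAMP was detected with cAMP-d2/anti-cAMP-cryptate (1 h) by fluorescence.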

[8] = qHTS assay to identify small molecule agonists of the estrogen receptor alpha (ER-alpha) signaling pathway in the presence of an antagonist - cell viability counter screen (AID 1259386; active = well fitted curve in the direction sought with a large enough effect in the repeat runs; an effect the other way counts as inactive or inconclusive;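 note: series mostly up to about 92 µM; cells exposed to compounds for 22 h at 37 °C before the viability read; nearly all actives have a fitted effect of over 30% in size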)
Outline: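 ICI-182,780 at 10.0nM final accompanies the compound titration (15 concentrations, 22hr, 37C) on VM7Luc4E2 cells. The CellTiter-Fluor fluorescence readout runs in the same wells as the luciferase assay.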

[9] = target: Progesterone receptor (Homo sapiens) (UniProt P06401); experiment: qHTS assay to identify small molecule agonists of the progesterone receptor (PR) signaling pathway (AID 1346784); note: nearly all actives have a fitted effect of over 30% in size
Sequence of Progesterone receptor (Homo sapiens) (P06401 whole entry, looked up): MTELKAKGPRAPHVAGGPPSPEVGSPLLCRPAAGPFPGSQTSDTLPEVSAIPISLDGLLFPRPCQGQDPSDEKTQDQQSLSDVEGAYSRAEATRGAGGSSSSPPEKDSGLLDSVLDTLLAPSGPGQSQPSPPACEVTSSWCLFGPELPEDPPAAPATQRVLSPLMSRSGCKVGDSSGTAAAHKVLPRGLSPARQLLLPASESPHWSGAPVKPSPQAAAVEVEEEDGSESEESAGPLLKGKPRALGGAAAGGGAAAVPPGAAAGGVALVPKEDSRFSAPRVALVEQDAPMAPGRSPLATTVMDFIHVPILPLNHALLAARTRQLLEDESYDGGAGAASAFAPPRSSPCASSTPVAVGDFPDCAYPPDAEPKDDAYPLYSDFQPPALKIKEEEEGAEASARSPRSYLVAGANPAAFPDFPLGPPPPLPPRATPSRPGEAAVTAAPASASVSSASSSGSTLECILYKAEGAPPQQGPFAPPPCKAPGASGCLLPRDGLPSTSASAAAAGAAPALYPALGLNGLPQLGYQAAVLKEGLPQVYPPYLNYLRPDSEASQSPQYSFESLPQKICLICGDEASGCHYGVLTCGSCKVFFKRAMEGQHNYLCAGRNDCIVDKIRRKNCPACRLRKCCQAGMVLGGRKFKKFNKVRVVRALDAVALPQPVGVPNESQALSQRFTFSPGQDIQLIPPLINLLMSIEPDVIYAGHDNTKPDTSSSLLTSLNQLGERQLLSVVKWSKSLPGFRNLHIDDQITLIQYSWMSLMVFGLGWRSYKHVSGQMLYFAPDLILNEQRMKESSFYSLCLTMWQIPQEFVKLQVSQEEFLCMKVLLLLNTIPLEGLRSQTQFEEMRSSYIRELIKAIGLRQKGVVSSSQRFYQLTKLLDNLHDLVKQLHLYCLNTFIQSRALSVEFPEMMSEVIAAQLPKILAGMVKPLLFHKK
Outline: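 Using charcoal-stripped serum (2%) to limit endogenous steroids, PR-UAS-bla HEK 293T cells received compounds for 16 hr at 37C after 6 hr plating; beta-lactamase FRET fluorescence was recorded following 2 hr substrate loading at room temperature.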

[10] = target: Progesterone receptor (Homo sapiens) (UniProt P06401); experiment: qHTS assay to identify small molecule antagonists of the progesterone receptor (PR) signaling pathway (AID 1346795; active = well fitted inhibition curve with a large enough effect in the signal ratio in the repeat runs, not every such curve was filed as active; the % refers to the signal ratio; note: potency is the fitted concentration of half-maximal effect)
Outline: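 Inhibition of R5020-induced (1 nM final) beta-lactamase reporter signal in PR-UAS-bla HEK293T cells was scored by FRET fluorescence after overnight (16 hr) compound treatment.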

[11] = qHTS assay to identify small molecule antagonists of the TGF-beta/Smad signaling pathway - cell viability counter screen (AID 1346824; active = well fitted curve in the direction sought with a large enough effect in the repeat runs; an effect the other way counts as inactive or inconclusive; note: nearly all actives have a fitted effect of over 50% in size)
Outline: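 SBE-bla HEK 293T cells were plated overnight at 37 C, then given compounds in DMSO plus TGF-beta1 (added as 0.25 ng/mL solution) for 5 hr. After the bla read, CellTiter-Glo was added to the same wells and luminescence read after 30 min at room temperature.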

[12] = qHTS assay to identify small molecule agonists of the TGF-beta/Smad signaling pathway - cell viability counter screen (AID 1346829; active = well fitted curve in the direction sought with a large enough effect in the repeat runs; an effect the other way counts as inactive or inconclusive; note: top concentration of the series differs between compounds; nearly all actives have a fitted effect of over 45% in size)
Outline: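 CellTiter-Glo luminescence readout; SBE-bla HEK 293T cells, overnight plating, compound 5 hr at 37 C/5% CO2, then bla substrate 2 hr RT, then CellTiter-Glo 30 min RT.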

[13] = qHTS assay to identify small molecule agonists of the TGF-beta/Smad signaling pathway (AID 1346859; active = well fitted activation curve with a large enough effect in the signal ratio in the repeat runs, not every such curve was filed as active; the % refers to the signal ratio; note: potency is the fitted concentration of half-maximal effect; for activation: series mostly up to about 77 µM)
Outline: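 Stable Smad binding element-beta-lactamase HEK 293T cells; 5 hr compound exposure at 37 C under 5% CO2; 2 hr room-temperature substrate step; fluorescence excited at 405 nm, collected at 460 nm and 530 nm.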

[14] = target: Thyrotropin-releasing hormone receptor (Homo sapiens) (UniProt P34981); experiment: qHTS assay to identify small molecule antagonists of the thyrotropin-releasing hormone receptor (TRHR) signaling pathway (AID 1346877; active = well fitted inhibition curve with a large enough effect in the repeat runs, not every such curve was filed as active; note: series mostly up to about 51 µM)
Sequence of Thyrotropin-releasing hormone receptor (Homo sapiens) (P34981 whole entry, looked up): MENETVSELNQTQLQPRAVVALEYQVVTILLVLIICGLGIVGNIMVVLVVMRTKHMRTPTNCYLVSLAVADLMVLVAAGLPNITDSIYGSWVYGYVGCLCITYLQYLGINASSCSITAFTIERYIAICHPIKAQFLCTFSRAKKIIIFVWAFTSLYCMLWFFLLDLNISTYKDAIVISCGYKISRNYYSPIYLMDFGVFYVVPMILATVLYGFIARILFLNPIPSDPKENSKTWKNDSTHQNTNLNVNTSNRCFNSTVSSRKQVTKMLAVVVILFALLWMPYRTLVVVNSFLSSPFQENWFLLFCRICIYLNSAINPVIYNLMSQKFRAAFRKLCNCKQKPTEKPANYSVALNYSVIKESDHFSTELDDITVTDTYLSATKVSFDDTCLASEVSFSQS
Outline: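 Screening used HEK293 cells engineered with TRHR, with a brief 5 min room-temperature compound exposure preceding addition of TRH to 1 nM. The read-out was kinetic calcium-dye fluorescence, concentration-response from 15 doses in triplicate.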

[15] = target: Androgen receptor (Homo sapiens) (UniProt P10275); experiment: qHTS assay to identify small molecule agonists of the androgen receptor (AR) signaling pathway in the presence of an antagonist (AID 1259381); note: nearly all actives have a fitted effect of over 15% in size
Sequence of Androgen receptor (Homo sapiens) (P10275 whole entry, looked up): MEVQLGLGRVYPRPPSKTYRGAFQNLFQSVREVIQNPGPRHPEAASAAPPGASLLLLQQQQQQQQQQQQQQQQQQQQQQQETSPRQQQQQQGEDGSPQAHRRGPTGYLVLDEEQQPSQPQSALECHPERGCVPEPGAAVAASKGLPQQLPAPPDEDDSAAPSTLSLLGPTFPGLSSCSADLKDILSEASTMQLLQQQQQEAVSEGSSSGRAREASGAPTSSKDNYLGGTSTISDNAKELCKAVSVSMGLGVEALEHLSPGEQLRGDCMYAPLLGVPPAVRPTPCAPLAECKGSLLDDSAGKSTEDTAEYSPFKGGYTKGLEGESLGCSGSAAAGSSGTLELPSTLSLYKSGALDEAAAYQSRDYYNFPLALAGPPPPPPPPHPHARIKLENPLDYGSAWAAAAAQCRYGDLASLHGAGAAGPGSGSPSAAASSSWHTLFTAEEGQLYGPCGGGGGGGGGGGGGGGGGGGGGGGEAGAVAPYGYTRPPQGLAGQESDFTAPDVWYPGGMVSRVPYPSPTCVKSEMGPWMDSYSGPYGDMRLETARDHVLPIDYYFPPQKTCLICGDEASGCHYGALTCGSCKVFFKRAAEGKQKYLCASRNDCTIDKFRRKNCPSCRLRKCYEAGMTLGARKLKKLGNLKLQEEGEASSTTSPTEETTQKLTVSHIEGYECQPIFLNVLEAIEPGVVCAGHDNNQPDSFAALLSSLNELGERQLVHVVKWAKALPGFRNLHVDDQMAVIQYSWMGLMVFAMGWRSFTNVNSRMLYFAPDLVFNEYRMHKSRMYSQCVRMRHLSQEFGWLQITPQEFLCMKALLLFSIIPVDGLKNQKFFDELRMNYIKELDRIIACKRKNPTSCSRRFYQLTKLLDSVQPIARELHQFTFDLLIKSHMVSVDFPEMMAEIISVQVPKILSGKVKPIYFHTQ
Outline: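 Using human MDA-kb2 cells with an MMTV promoter–luciferase construct (AR and GR response elements), agonist activity is scored under 3.0uM nilutamide (final) co-treatment; 16hr incubation, 37C, luminescence readout via ONE-Glo.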

[16] = qHTS assay to identify small molecule antagonists of the progesterone receptor (PR) signaling pathway - cell viability counter screen (AID 1346798; active = well fitted curve in the direction sought with a large enough effect in the repeat runs; an effect the other way counts as inactive or inconclusive; note: series mostly up to about 92 µM; nearly all actives have a fitted effect of over 50% in size)
Outline: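 ATP content as viability readout: CellTiter-Glo luminescence, 30 min room temperature, in PR-UAS-bla HEK293T cells after 16 hr compound/R5020 treatment at 37C and 5% CO2.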

[17] = qHTS assay to identify small molecule agonists of the progesterone receptor (PR) signaling pathway - cell viability counter screen (AID 1346799); note: nearly all actives have a fitted effect of over 45% in size
Outline: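 Cytotoxicity in PR-bla HEK293T cells: 16 h compound, 37C; CellTiter-Glo added post-FRET read; luminescence after 30 min RT.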

[18] = target: Estrogen receptor beta (Homo sapiens) (UniProt Q92731); experiment: qHTS assay to identify small molecule antagonists of the estrogen receptor beta (ER-beta) signaling pathway (AID 1259378; active = well fitted inhibition curve with a large enough effect in the signal ratio in the repeat runs, not every such curve was filed as active; the % refers to the signal ratio; note: potency is the fitted concentration of half-maximal effect)
Sequence of Estrogen receptor beta (Homo sapiens) (Q92731 whole entry, looked up): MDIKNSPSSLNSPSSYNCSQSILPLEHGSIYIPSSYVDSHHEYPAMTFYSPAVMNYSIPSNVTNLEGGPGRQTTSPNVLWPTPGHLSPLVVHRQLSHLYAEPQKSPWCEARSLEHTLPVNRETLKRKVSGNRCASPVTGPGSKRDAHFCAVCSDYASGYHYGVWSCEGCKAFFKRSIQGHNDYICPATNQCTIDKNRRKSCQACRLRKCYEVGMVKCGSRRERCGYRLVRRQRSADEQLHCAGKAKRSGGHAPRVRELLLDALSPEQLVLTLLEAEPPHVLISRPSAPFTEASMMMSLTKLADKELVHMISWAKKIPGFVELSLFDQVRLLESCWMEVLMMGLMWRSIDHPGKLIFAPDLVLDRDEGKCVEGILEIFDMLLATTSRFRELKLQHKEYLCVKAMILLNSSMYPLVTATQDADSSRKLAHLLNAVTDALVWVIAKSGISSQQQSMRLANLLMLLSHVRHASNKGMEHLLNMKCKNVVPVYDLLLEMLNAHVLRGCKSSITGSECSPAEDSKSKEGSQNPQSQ
Outline: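 ER-beta-UAS-bla HEK293T (GripTite) cells in 2% charcoal-stripped FBS medium were preincubated 6 hr at 37C, dosed with compound, then stimulated with 1 nM E2 (final) for 16 hr; beta-lactamase reporter read by B/G FRET fluorescence after 2 hr substrate loading.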

[19] = qHTS assay to identify small molecule antagonists of the sonic hedgehog signaling (Shh) pathway (AID 1259369); note: nearly all actives have a fitted effect of over 45% in size; note: potency is the fitted concentration of half-maximal effect
Outline: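 Conditioned medium drives Shh signalling in 3T3Gli1-Luc cells; compounds in DMSO co-applied, 24hr at 37 C, then luciferase luminescence.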

[20] = target: Estrogen receptor beta (Homo sapiens) (UniProt Q92731); experiment: qHTS assay to identify small molecule agonists of the estrogen receptor beta (ER-beta) signaling pathway (AID 1259377; active = well fitted activation curve with a large enough effect in the signal ratio in the repeat runs, not every such curve was filed as active; the % refers to the signal ratio)
Outline: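 In HEK293T cells bearing a UAS-beta-lactamase reporter under ER-beta control, DMSO-delivered compounds were incubated for 16 hr at 37C. Activity was detected as fluorescence 2 hours after LiveBLAzer B/G FRET substrate addition.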

Compound | Potency [1] | Potency [2] | Potency [3] | Potency [4] | Potency [5] | outcome [6] | Potency [7] | Potency [8] | Potency [9] | Potency [10] | Potency [11] | Potency [12] | Potency [13] | outcome [14] | Potency [15] | Potency [16] | Potency [17] | Potency [18] | Potency [19] | Potency [20]
C[C@]12CC[C@@H]3c4ccc(O)cc4CC[C@H]3[C@@H]1CC[C@@H]2OC(=O)CCC1CCCC1 | inactive | inactive | 61.1 µM (active) and 29.8 µM (active) | inactive | 4.9 nM (active) and 4.2 nM (active) | inactive | inactive | inactive | inactive | 0.386 µM (active) | inactive | inactive | inactive | inactive | – | – | – | – | – | –
NC(=O)c1ccncc1 | inactive | inactive | inactive | – | – | inactive | inactive | inactive | inactive | inactive | inactive | inactive | inactive | inactive | inactive | inactive | inactive | – | – | –
CC(C)C(O)(c1ccc(OC(F)(F)F)cc1)c1cncnc1 (configuration not stated) | inactive | inactive | inactive | inactive | – | inactive | inactive | inactive | inactive | 30.5 µM (active) | inactive | inactive | inactive | inactive | – | inactive | inactive | – | – | –
COc1ccccc1Oc1c(NS(=O)(=O)c2ccc(C(C)(C)C)cc2)nc(-c2ncccn2)nc1OCCO | inactive | inactive | – | inactive | inactive | inactive | inactive | inactive | inactive | – | inactive | – | inactive | inactive | – | inactive | inactive | – | – | –
COC(=O)c1nc(Cl)c(Cl)nc1N | inactive | 29.8 µM (active) | 29.8 µM (active) | – | inactive | inactive | inactive | inactive | – | – | inactive | inactive | 23.9 µM (active) | inactive | – | – | – | – | – | –
Oc1c(I)cc(I)c2cccnc12 | – | – | – | inactive | inactive | inactive | inactive | – | inactive | – | – | inactive | inactive | inactive | – | inactive | – | 6.68 µM (active) | – | –
O=C1c2ccccc2C(=O)C1(O)O | – | inactive | – | inactive | inactive | inactive | – | – | inactive | inactive | – | – | – | inactive | – | inactive | inactive | inactive | 15.4 µM (active) | –
O=[N+]([O-])c1ccc(O/N=C/c2cc(Br)c(O)c(Br)c2)c([N+](=O)[O-])c1 | inactive | 48.3 µM (active) | – | inactive | inactive | inactive | – | – | – | – | inactive | – | – | – | – | – | – | – | – | –
CN1C(=O)OC(C)(C)C1=O | – | inactive | inactive | – | inactive | – | – | – | inactive | inactive | inactive | inactive | inactive | inactive | – | inactive | inactive | inactive | inactive | inactive
COC(=O)[C@H]1[C@H]2C[C@@H]3c4[nH]c5cc(OC)ccc5c4CCN3C[C@H]2C[C@@H](OC(=O)/C=C/c2ccc(O)c(OC)c2)[C@@H]1OC | inactive | – | 8.41 µM (active) | – | inactive | inactive | inactive | inactive | inactive | – | – | inactive | – | inactive | inactive | – | – | – | – | –
C/C=C(/C(=C/C)c1ccc(O)cc1)c1ccc(O)cc1 | inactive | inactive | inactive | inactive | 15 nM (active) | inactive | inactive | – | inactive | – | inactive | – | inactive | inactive | – | inactive | – | – | – | –
Cc1ccccc1N=C(N)Nc1ccccc1C | inactive | inactive | inactive | inactive | inactive | inactive | inactive | – | inactive | inactive | inactive | inactive | inactive | inactive | – | inactive | inactive | – | – | –
CN(C)CCC=C1c2ccccc2C=Cc2ccccc21 | inactive | – | 26.6 µM (active) | – | inactive | inactive | 29.8 µM (active) | inactive | inactive | – | inactive | inactive | inactive | inactive | – | – | – | – | – | –

Source: PubChem BioAssay (Tox21)
